{"source": "PubChem BioAssay (NCI)", "note": "Compounds without any hit were thinned out: in the full panel of roughly 83,000, 20% have a hit.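 Single-dose data. Exposure time 48 hours. Values below 10 considered active.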 Active and inactive are the calls of the source."}
{"system": "HL-60(TB) leukemia", "test": "NCI-60 one-dose screen, 48 h (100 = growth as untreated, 0 = no growth, -100 = all killed)", "conditions": "10 µM unless noted"}
{"molecule": "CN(C)S(=O)(=O)c1cccc(-c2nc3sc4c(c3c(=O)[nH]2)CCCC4)c1", "growth": "22.3% (inactive)"}
{"molecule": "Clc1cc(Cl)c2nc(-c3ccc(-c4ccc(/C=N/NC5=NCCN5)cc4)s3)cn2c1", "growth": "98.4% (inactive)"}
{"molecule": "COc1cc2nccc(Oc3ccc(NC(=O)C4(C(=O)Nc5ccc(F)cc5)CC4)cc3)c2cc1OC", "growth": "8.85% (active)"}
{"molecule": "COc1cc2c3c(c4c5ccccc5[nH]c4c2c(OC)c1OC)C(=O)N(O)C3=O", "growth": "51.7% (inactive)"}
{"molecule": "CN1CCN(c2ccc(/C=C/C(=O)c3ccc(O)cc3)cc2)CC1", "growth": "115% (inactive)"}
{"molecule": "CCOC(=O)c1ccc(N(CCC(=O)O)C(C)=O)cc1", "growth": "117% (inactive)"}
{"molecule": "Cn1cc(-c2noc(C(=O)c3cn(C)c4ncccc34)n2)c2ccccc21", "growth": "98.6% (inactive)"}
{"molecule": "CS(=O)(=O)c1nccc(-c2c(-c3ccc(OCCc4ccccc4)cc3)nc3sccn23)n1", "growth": "89.5% (inactive)"}
{"molecule": "Cn1ccnc1C(=O)/C=C/c1ccc(CC(=O)NC2CCCCC2)cc1", "growth": "68.1% (inactive)"}
{"molecule": "COc1ccc(C2=NN(C(C)=O)C(c3cn(-c4ccccc4)nc3-c3ccc(Cl)cc3)C2)cc1", "note": "(configuration not stated)", "growth": "3.16% (active)"}
{"molecule": "COc1cc(/C=C2\\CN(C(=O)OC(C)(C)C)C/C(=C\\c3ccc(O)c(OC)c3)C2=O)ccc1O", "growth": "97.1% (inactive)"}
{"molecule": "Cc1ccc(S(=O)(=O)NCCNc2nccc(-c3c(-c4ccc(O)cc4)nc4sccn34)n2)cc1", "growth": "155% (inactive)"}
{"molecule": "Cc1ccc(S(=O)(=O)N(CC[C@@H]2C[C@H]2c2cc3ccccc3o2)C(=O)NC2CCCCC2)cc1", "growth": "105% (inactive)"}
{"molecule": "CCN1C(=O)N(CC)C2C1NC(=S)N2/N=C/c1ccc(C(F)(F)F)cc1", "note": "(configuration not stated)", "growth": "78.8% (inactive)"}
{"molecule": "CCN1CCCC(Nc2cc(C)nc(/N=C(/N)Nc3ccc(Cl)c(Cl)c3)n2)C1", "note": "(configuration not stated)", "growth": "-42.7% (active)"}
{"molecule": "O=C1/C(=C/N2N=C(c3ccc4ccccc4c3)CC2c2ccccc2O)SC(=S)N1c1cccnc1", "note": "(configuration not stated)", "growth": "-15.3% (active)"}
{"molecule": "COc1cc(-c2c3c(cn2S(=O)(=O)c2ccccc2)-c2nc(N)sc2CC3)cc(OC)c1OC", "growth": "13.2% (inactive)"}
{"molecule": "C=CCNC(=S)NNc1ccc([N+](=O)[O-])cn1", "growth": "87.2% (inactive)"}
{"molecule": "O=C(Cn1cc(COc2ncnc3c2cnn3-c2ccccc2)nn1)Nc1cccc2ccccc12", "growth": "101% (inactive)"}
{"molecule": "Cc1c(O)cc(-c2cnc(N/N=C/c3ccccc3)s2)c(O)c1C", "growth": "19.1% (inactive)"}
{"molecule": "COc1cc(OC)cc(N2CCN(C(=O)Nc3nc4cc(F)ccc4nc3OC)CC2)c1", "growth": "-17% (active)"}
{"molecule": "COc1cc(-c2nc3ccccc3s2)ccc1NC(=O)COc1ccc(Cl)cc1", "growth": "56.3% (inactive)"}
{"molecule": "O=C1/C(=C/c2ccc([N+](=O)[O-])o2)Oc2ccc(Cl)cc21", "growth": "-21.3% (active)"}
{"molecule": "C[C@]12CCc3nc(Nc4cccc(O)c4)sc3C1=CC[C@@H]1[C@@H]2CC[C@]2(C)/C(=N\\NC(N)=S)CC[C@@H]12", "growth": "10.9% (inactive)"}
{"molecule": "O=[N+]([O-])c1cc(-c2ccccc2)c(O)c([N+](=O)[O-])c1", "growth": "57.1% (inactive)"}
{"molecule": "Cn1c(=O)n(C)c2cc(CNCCNc3ccnc4cc(Cl)ccc34)ccc21", "growth": "35.4% (inactive)"}
{"molecule": "C/C(C=O)=C\\c1ccc2c(c1)OCO2", "growth": "102% (inactive)"}
{"molecule": "COc1ccc(NC(=O)Cc2nc3nc4sc(C)c(C)c4c(=O)n3[nH]2)cc1", "growth": "109% (inactive)"}
{"molecule": "CCCCCCCCOC(=O)CC[C@@H](C)[C@H]1CC[C@H]2[C@@H]3[C@H](OC(=O)CCN)C[C@@H]4C[C@H](OC(=O)CCN)CC[C@]4(C)[C@H]3C[C@H](OC(=O)CCN)[C@]12C", "growth": "43.7% (inactive)"}
{"molecule": "COc1ccc(Cn2cc3c(c2-c2ccccc2)CCc2cnoc2-3)cc1OC", "growth": "7.72% (active)"}
{"molecule": "N#Cc1c(NC(=O)c2ccc([N+](=O)[O-])o2)[n+]([O-])c2cc(F)c(F)cc2[n+]1[O-]", "growth": "90.2% (inactive)"}
{"molecule": "CC1(C)CCc2cc(-c3ccn(S(=O)(=O)c4ccc(Cl)cc4)n3)ccc2O1", "growth": "71.9% (inactive)"}
{"molecule": "Brc1ccc(-c2cnc3nonc3n2)cc1", "growth": "19.6% (inactive)"}
{"molecule": "O=C(COc1ccc(/C=C2\\Oc3ccccc3C2=O)cc1)Nc1nc2ccccc2s1", "growth": "-68.9% (active)"}
{"molecule": "O=C1CCN2C(=O)Nc3ccccc3C2C1", "note": "(configuration not stated)", "growth": "94.5% (inactive)"}
{"molecule": "CSc1nc(Nc2cccc(NC(=O)/C(C#N)=C/c3c(Cl)cccc3Cl)c2)c(C#N)c(-c2cccc([N+](=O)[O-])c2)n1", "growth": "58.3% (inactive)"}
{"molecule": "COC(=O)[C@]12CC[C@@H](C)[C@H](C)[C@@H]1C1=CC[C@@H]3[C@@]4(C)C=C(O)C(=O)[C@@]5(C)COC(=C54)C[C@@]3(C)[C@]1(C)CC2", "growth": "-50% (active)"}
